Screen size: about 310,000 compounds; about 1,000 (0.32%) were called active. No rule for the calls is given here. Not all results are given here. Entries with a potency or affinity are not part of this list.

This test in a line: PhoP regulon inhibitors, Salmonella typhi PhoP promoter GFP reporter, confirmatory (AID 1850).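 Also: 0% = induced wells with vehicle and 100% = uninduced wells.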 The following applies: fluorescence, 4 h, at 50 µM, hits give high values.
As to `O=C(NC1CCCCC1)C(c1ccncc1)N(Cc1ccc(F)cc1)C(=O)c1ccccn1` (stereo unspecified), the inhibition is -1.84% (inactive). Consider `CN(C)CC(O)COc1cc2ccccc2cc1C(=O)N1CCCCC1` (stereo unspecified), for which the inhibition is 9.49% (inactive). `CCCCCCCC(=O)Nc1ccc(S(=O)(=O)Nc2nccs2)cc1`: the inhibition was -7.23% (inactive).

In the case of `O=C1CSC(c2cccc([N+](=O)[O-])c2)N1CCN1CCCCC1` (stereo unspecified), the inhibition was -7.55% (inactive). Take `CC(=O)c1c(N2CCOCC2)nc(=S)n(-c2ccc([N+](=O)[O-])cc2)c1C`: the inhibition was 3.58% (inactive).

Consider `Cc1cc(/C([O-])=C(/C(=S)Nc2ccc(F)cc2)[n+]2ccccc2)c(C)n1Cc1ccccc1Cl`, for which the inhibition was -18.8% (inactive). Regarding `OCCN1CCN(c2ncnc3scc(-c4ccc(F)cc4)c23)CC1`, the inhibition was 4.62% (inactive). Consider `COc1ccccc1N1CCN(Cc2ccc(OC)c(OC)c2OC)CC1`, for which the inhibition was 5.73% (inactive). Under `Oc1ccc(CN2CCc3ccccc3C2)c2cccnc12` stands -5.43% (inactive). On to `OCc1ccc(O)c2ncccc12`, for which the inhibition was 0.16% (inactive). In the case of `COc1ccccc1N1CCN(Cc2cc(Br)c(O)c3ncccc23)CC1`, the inhibition is 3.41% (inactive). `COCCn1cnc2c1c(=O)n(CC(=O)OCC(=O)NCCCc1ccccc1)c(=O)n2Cc1ccccc1`: the inhibition is 5.65% (inactive).

For `Cc1nc2cc(NC(=O)c3ccc(S(=O)(=O)N(C)c4ccccc4)cc3)ccc2o1`, the inhibition was -24.8% (inactive). The result for `CC(C)NC(=O)CCCc1ccccc1` reads -2.72% (inactive). Take `CC[n+]1c(/C=C/Nc2ccccc2)sc2ccccc21`: the inhibition is 11.1% (inactive). Consider `CN(C)c1ccc(/C=C/C=C/c2sc3ccccc3[n+]2C)cc1`, for which the inhibition was 14.1% (inactive).

`CC[n+]1c(/C=C(\C)SC)sc2ccccc21`: the inhibition is 8.28% (inactive). On to `CCN1/C(=C/C=C/C=C/C=C/c2sc3ccccc3[n+]2CC)Sc2ccccc21`, for which the inhibition was 5.61% (inactive). Turning to `CC[n+]1c(/C=C(/C)SC)sc2ccccc21`, the inhibition is -5.74% (inactive). The result for `CC[n+]1c(/C=C/C=C/N(C(C)=O)c2ccccc2)sc2ccccc21` reads -299% (inactive). Consider `COc1ccc(/C=C/C2=CCN(Cc3ccc(OC)cc3)CC2)cc1`, for which the inhibition was 5.66% (inactive). Regarding `COc1ccc(CN2CC(C(N)=O)Oc3ccccc32)cc1F` (stereo unspecified), the inhibition is -14.6% (inactive).

Take `Cc1ccccc1C(=O)Nc1c(C(=O)N2CCCC2)cnn1-c1ccccc1`: the inhibition was -11.9% (inactive). In the case of `CN(C)S(=O)(=O)c1ccc(NC(=O)COC(=O)CC2CC3CCC2C3)cc1` (stereo unspecified), the inhibition is -11.3% (inactive). Turning to `Cc1ccc(C)n1-c1ccccc1N`, the inhibition was 7.67% (inactive). With `C/C(CC(=O)NC1C2CC3CC(C2)CC1C3)=N\NC(=O)Cc1cccs1` (stereo unspecified), the inhibition is 5.86% (inactive). As for `CC(=O)c1coc2c1cc(O)c1ccccc12`, the inhibition was -10.2% (inactive). Regarding `CC(=O)Oc1c(C)cc(O)c2ccccc12`, the inhibition is -6.69% (inactive). As to `COc1ccc2[nH]cc(C(=O)CN3CCCC(C)(C)C3)c2c1`, the inhibition is 12.1% (inactive). With `CCOC(=O)CCNC(=O)Nc1ccc2nc(C)n(Cc3ccccc3Cl)c(=O)c2c1`, the inhibition was 12% (inactive). Turning to `CC(=O)N(Cc1cc2cc(C)c(C)cc2n2nnnc12)CC1COCCO1` (stereo unspecified), the inhibition is -4% (inactive).

In the case of `CC(C)N(Cc1nc(-c2ccccc2)no1)C(=O)c1ccc2c(c1)OCO2`, the inhibition is 1.2% (inactive).

For `COc1ccc(CCC(=O)NCCOc2ccc(Cl)cc2)cc1`, the inhibition is -4.36% (inactive). `CN1CCc2nc(SCC(=O)Nc3ccc(OC(F)(F)F)cc3)c(C#N)c(-c3cccs3)c2C1`: the inhibition is -3.5% (inactive). For `COc1ccc(NC(=O)CSc2nc3c(c(-c4cccs4)c2C#N)CN(C)CC3)cc1OC`, the inhibition was 0.71% (inactive). With `COc1ccccc1Nc1ccc([N+](=O)[O-])cc1N`, the inhibition was 2.25% (inactive). The result for `CC1CC(C)CN(S(=O)(=O)c2ccc3c(c2)CC(C)N3C(=O)C2CC2)C1` (stereo unspecified) reads -20.4% (inactive). With `CCc1ccc(-c2cc(C)no2)cc1S(=O)(=O)N1CCN(c2ccc(OC)cc2)CC1`, the inhibition was -6.02% (inactive). The result for `O=[N+]([O-])c1ccc(N2CCCC2)c2ncccc12` reads -3.29% (inactive). For the compound `O=[N+]([O-])c1cccc2c(N3CCOCC3)ccnc12`, the inhibition is -0.36% (inactive). For the compound `Cc1cc(C)cc(OCC(=O)Nc2cccc(-c3nnc(-c4ccco4)o3)c2)c1`, the inhibition was 3.78% (inactive). Consider `CCCCNC(=O)O[C@@H]1C[C@H]2CCC(=O)N3CC[C@@H](C1)[C@@H]23`, for which the inhibition was 4.97% (inactive). Turning to `CCC(C)c1ccc(NC(=O)c2[nH]c(C)c(C(C)=O)c2C)cc1` (stereo unspecified), the inhibition was -9.52% (inactive). With `COc1ccc(C=Nc2ccc3[nH]ncc3c2)c(O)c1`, the inhibition was 0.93% (inactive). As to `Cc1ccc(O)c(C=Nc2ccc3[nH]ncc3c2)c1`, the inhibition was -7.82% (inactive). Regarding `CC1=C(C#N)C(c2cccnc2)C2=C(N1)c1ccccc1C2=O` (stereo unspecified), the inhibition is 1.42% (inactive).

Take `Cc1ccc(Nc2ccc(NCc3ccccc3)nn2)cc1C`: the inhibition was -4.54% (inactive).

Regarding `Cc1cccc(Nc2ccc(NCc3ccccc3)nn2)c1`, the inhibition is 5.48% (inactive). Take `O=C(O)/C=C/C(=O)N1CCN(c2ccc(F)cc2)CC1`: the inhibition was 2.57% (inactive). Turning to `Cc1c(Cc2ccccc2)c(=O)oc2cc(OCC(=O)N[C@@H](Cc3ccccc3)C(=O)O)ccc12`, the inhibition is 1.41% (inactive). Take `C#CCOCCOCCOCCNc1nc(N2CCN(C(=O)C(Cc3cc4ccccc4[nH]3)n3cc(C(N)C(C)CC)nn3)CC2)nc(N2CCN(C(=O)C(Cc3cc4ccccc4[nH]3)n3cc(C(N)C(C)CC)nn3)CC2)n1` (stereo unspecified): the inhibition was 37.5% (inactive). The result for `C#CCOCCOCCOCCNc1nc(N2CCOCC2)nc(N2CCN(C(=O)[C@H](Cc3cc4ccccc4[nH]3)n3cc([C@@H](N)CC(C)C)nn3)CC2)n1` reads 7.58% (inactive); that for `C#CCOCCOCCOCCNc1nc(N2CCN(C(=O)[C@H](CCC(=O)O)n3cc(C(N)CC(C)C)nn3)CC2)nc(N2CCN(C(=O)[C@H](Cc3cc4ccccc4[nH]3)n3cc(C(N)CC(C)C)nn3)CC2)n1` (stereo partly specified), -7.76% (inactive). Consider `C#CCOCCOCCOCCNc1nc(N2CCN(C(=O)[C@H](Cc3cc4ccccc4[nH]3)n3cc(C(N)CC(C)C)nn3)CC2)nc(N2CCN(C(=O)[C@H](CCC(=O)O)n3cc(C(N)[C@H](C)CC)nn3)CC2)n1` (stereo partly specified), for which the inhibition is -6.17% (inactive). On to `CN(C)C(=S)Nc1ccc(Cc2ccncc2)cc1`, for which the inhibition was -0.62% (inactive). For `CCN(Cc1ccccc1)C(=O)c1cccc(S(=O)(=O)N2CCN(c3ccccc3)CC2)c1`, the inhibition is 1.18% (inactive).

As for `COCCCN1CN(S(=O)(=O)c2ccc(C)cc2C)c2nc3ccccc3nc21`, the inhibition was 6.06% (inactive). As to `COCCCNC(=O)c1ccccc1N(Cc1ccccc1)S(=O)(=O)c1ccccc1`, the inhibition was -7.24% (inactive). For `N=c1ccn(Cc2ccc(Cl)cc2Cl)cc1`, the inhibition is 22.8% (inactive). As for `N=c1c2c(n(Cc3ccc(F)cc3)c3c1CCC3)CCCC2`, the inhibition is 5.47% (inactive). With `CCn1c2c(c(=N)c3c1CCC3)CCCC2`, the inhibition was 8.7% (inactive).

As to `N=c1c2c(n(Cc3ccc(F)cc3)c3c1CCC3)CCC2`, the inhibition was -1.84% (inactive). For the compound `N=c1c2c(n(Cc3ccccc3)c3c1CCC3)CCC2`, the inhibition was -2.77% (inactive). With `Clc1cccc(CN2CCCCCC2)c1`, the inhibition is -6.25% (inactive). For the compound `N=c1c2c(n(Cc3ccc([N+](=O)[O-])cc3)c3c1CCC3)CCCC2`, the inhibition was -1.87% (inactive). Take `N=c1c2c(n(Cc3ccc(Br)cc3)c3c1CCC3)CCCC2`: the inhibition was -4.26% (inactive).

Regarding `COc1ccc(N2CCN(S(=O)(=O)CCNC(=O)/C=C/c3ccc4c(c3)OCO4)CC2)cc1`, the inhibition is -1.81% (inactive). For `CC(C)NC(=O)C(=O)NCc1ccccn1`, the inhibition was 15.4% (inactive).

For the compound `CN(CCn1ccnc1)Cc1cn(Cc2ccccc2)nc1-c1ccc2c(c1)OCO2`, the inhibition is 8.95% (inactive).

Turning to `CCCn1c(=O)c(C(=O)NCCc2ccc(OC)c(OC)c2)c(O)c2ccccc21`, the inhibition is 3.2% (inactive).

On to `CCn1c(/N=C/c2ccccc2O)nc2ccccc21`, for which the inhibition was -0.93% (inactive). Under `CCN1CCSc2ccc(C(=O)NCc3ccc(OC(C)C)cc3)cc21` stands -2.46% (inactive); under `O=C(CNCCC1=CCCCC1)Nc1ccccc1N1CCCCCC1`, 5.47% (inactive); under `COc1ccc(NC(=O)CNCCC2=CCCCC2)cc1`, -8.03% (inactive). Take `O=S1(=O)NC(=NCCc2ccccn2)c2ccccc21`: the inhibition was -5.57% (inactive). Turning to `Cc1ccc2ccc3cccnc3c2n1`, the inhibition is 2.32% (inactive). Turning to `Cc1ccc2c(c1)-c1ccccc1S(=O)(=O)N2`, the inhibition was -6.75% (inactive). Under `Clc1ccc2ccc3cccnc3c2n1` stands 2.67% (inactive). For `CCC(C)c1ccccc1N1CC(C(=O)Nc2cc(S(=O)(=O)N3CCOCC3)ccc2OC)CC1=O` (stereo unspecified), the inhibition is 1.56% (inactive). `CSc1ccc(C2NC(=O)CCC2[N+](=O)[O-])cc1` (stereo unspecified): the inhibition is 9.78% (inactive). The result for `Cc1c(C(=O)N2CCN(C(=O)c3ccco3)CC2)oc2c(Cl)cccc12` reads 5.99% (inactive); that for `O=C(O/N=C/C1=C(Cl)c2ccccc2CC1)c1ccc(F)cc1`, -1% (inactive). For the compound `Cc1ccc(C(=O)O/N=C/C2=C(Cl)c3ccccc3CC2)cc1`, the inhibition is 3.65% (inactive). `CCC(C)NCCOc1cc(C)cc(C)c1C` (stereo unspecified): the inhibition was 10.5% (inactive). `CCOC(=O)c1c(C)[nH]c(C)c1S(=O)(=O)N1c2ccccc2CC1C` (stereo unspecified): the inhibition was -32.7% (inactive). Under `CCOc1ccccc1N1C(=O)NC(=O)C(CCc2ccncc2)(CCc2ccncc2)C1=O` stands -6.46% (inactive); under `CCc1cccc(NC(=O)CSc2nc3c(c(=O)[nH]2)CCCC3)c1`, 8.6% (inactive); under `COC(=O)CSC1=NS(=O)(=O)c2ccccc21`, -2.6% (inactive). Regarding `CN1CCN(/N=C/c2ccc(-c3ccccc3)cc2)CC1`, the inhibition is 1.69% (inactive). With `CN1CCN(/N=C/c2cccc(Cl)c2Cl)CC1`, the inhibition is 0.18% (inactive).

Turning to `CCC(C)(C)NC(=O)C(c1ccc(OC)cc1)N(C(=O)CCC(=O)Nc1cc(C)on1)c1cccc(OC)c1` (stereo unspecified), the inhibition was 1.27% (inactive).

(Values after PubChem BioAssay AID1850 (Southern Research Specialized Biocontainment Screening …, 2009).)
